# According to PubChem BioAssay (NCATS):
# A number with no mark means an inactive call. Results filed as inconclusive are left out. Where a call stands in place of a potency, no number is given. Active and inactive are the calls of the source. Unless noted, calls come from the whole dose curve; as a rule, active = well fitted curve in the direction sought with a large enough effect; inconclusive = small, poorly fitted or top-dose-only effect, or another doubt; inactive = no such curve, though single readings can be large; an effect the other way counts as inactive or inconclusive.
# Experiments:
# [1] = molecular target: DNA dC->dU-editing enzyme APOBEC-3G (Homo sapiens) (UniProt Q9HC16); test: qHTS for inhibitors of Vif-A3G interactions: Validation (AID 588379)
# Outline: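 HeLa cells stably expressing Vif and A3G-eYFP, 700 cells/well, incubated overnight at 37 deg C, then exposed to compound overnight at 37 deg C. Inhibition of Vif-mediated degradation read as increased yellow fluorescence (Ex 488/Em 500-530) by laser-scanning cytometry.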
# [2] = molecular target: Glucocorticoid receptor (Homo sapiens) (UniProt P04150); test: GR-GFP Redistribution (AID 450;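 active = compounds whose dose series gives a full or clear partial fitted curve of increased nuclear translocation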; note: potency is the fitted concentration of half-maximal effect); conditions: U2OS GR-GFP nuclear translocation, laser cytometry, 2 h
# [3] = molecular target: Ubiquitin carboxyl-terminal hydrolase 1 (Homo sapiens) (UniProt O94782); test: Inhibitors of USP1/UAF1: Pilot qHTS (AID 504865);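 note: rhodamine fluorescence freed from ubiquitin-rhodamine substrate followed over time; top concentration of the series differs between compounds; nearly all actives have a fitted effect of over 35% in size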
# Outline: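 Enzyme-free wells gave the negative control, while test wells held 1nM USP1/UAF1 preincubated with compound for 15 min at room temperature. Ub-Rho at 150nM final started the reaction, and fluorescence at 480/540 nm was recorded kinetically.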
# [4] = S16 Schwann cell PMP22 intronic element firefly luciferase assay (AID 624032); note: nearly all actives have a fitted effect of over 30% in size; note: potency is the fitted concentration of half-maximal effect
# Outline: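 Rat S16 Schwann cells stably carrying firefly luciferase driven by a PMP22 intronic element, in 10% FBS, treated 24 h at 37 C. ONE-Glo luminescence normalized to PTC124 control and DMSO (0%); curves classed by r2, magnitude and activity.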
# CP238 = test: qHTS profiling for inhibitors of Plasmodium falciparum proliferation (AID 504749); note: nearly all actives have a fitted effect of over 60% in size; note: potency is the fitted concentration of half-maximal effect; conditions: P. falciparum in erythrocytes, SYBR Green DNA, 72 h; series mostly up to 28.7 µM
# Outline: (§1)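 P. falciparum-infected erythrocytes (0.3% parasitemia, 2.5% hematocrit) incubated with compound 72 h at 37 C, 5% CO2. Parasite DNA detected by SYBR Green after lysis, overnight at room temperature; normalised to 0.29 uM artemisinin and DMSO.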
# CP250 = test: as above; conditions: P. falciparum in erythrocytes, SYBR Green DNA, 72 h; series mostly up to 28.7 µM
# Outline: as §1
# CP262 = test: as above; conditions: P. falciparum in erythrocytes, SYBR Green DNA, 72 h; series mostly up to 28.7 µM
# Outline: as §1
# CP265 = test: as above; conditions: P. falciparum in erythrocytes, SYBR Green DNA, 72 h; series mostly up to 28.7 µM
# Outline: as §1
# CP297 = test: as above; conditions: P. falciparum in erythrocytes, SYBR Green DNA, 72 h; series mostly up to 28.7 µM
# Outline: as §1
# CP315 = test: as above; conditions: P. falciparum in erythrocytes, SYBR Green DNA, 72 h; series mostly up to 28.7 µM
# Outline: as §1
# CP325 = test: as above; conditions: P. falciparum in erythrocytes, SYBR Green DNA, 72 h; series mostly up to 28.7 µM
# Outline: as §1
# CP329 = test: as above; conditions: P. falciparum in erythrocytes, SYBR Green DNA, 72 h; series mostly up to 28.7 µM
# Outline: as §1
# CP335 = test: as above; conditions: P. falciparum in erythrocytes, SYBR Green DNA, 72 h; series mostly up to 28.7 µM
# Outline: as §1
# Dd2 = test: as above; conditions: P. falciparum in erythrocytes, SYBR Green DNA, 72 h; series mostly up to 28.7 µM
# Outline: as §1
# ECU = test: as above; conditions: P. falciparum in erythrocytes, SYBR Green DNA, 72 h; series mostly up to 28.7 µM
# Outline: as §1
# FAB9 = test: as above; conditions: P. falciparum in erythrocytes, SYBR Green DNA, 72 h; series mostly up to 28.7 µM
# Outline: as §1
# GB4 = test: as above; conditions: P. falciparum in erythrocytes, SYBR Green DNA, 72 h; series mostly up to 28.7 µM
# Outline: as §1
# PAD = test: as above; conditions: P. falciparum in erythrocytes, SYBR Green DNA, 72 h; series mostly up to 28.7 µM
# Outline: as §1
# SC27B = test: as above; conditions: P. falciparum in erythrocytes, SYBR Green DNA, 72 h; series mostly up to 28.7 µM
# Outline: as §1
# [5] = molecular target: Cytochrome P450 2D6 (Homo sapiens) (UniProt P10635); test: Cytochrome P450 family 2 subfamily D member 6 (CYP2D6) small molecule antagonists: luciferase biochemical (cell-free) qHTS assay (AID 1645840; active = well fitted curve in the direction sought with a large enough effect in the repeat runs; an effect the other way counts as inactive or inconclusive; note: nearly all actives have a fitted effect of over 55% in size; note: potency is the fitted concentration of half-maximal effect)
# Outline: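 P450-Glo luminescent screen: recombinant CYP2D6 enzyme–proluciferin substrate mix preincubated with compound 10 min at room temperature, then NADPH regeneration added for 1 h at room temperature. Detection reagent added for 20 min; luciferin light read as relative luminescence units.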
# Ubiquitin carboxyl-terminal hydrolase 1 (Homo sapiens), sequence (O94782 whole entry, looked up): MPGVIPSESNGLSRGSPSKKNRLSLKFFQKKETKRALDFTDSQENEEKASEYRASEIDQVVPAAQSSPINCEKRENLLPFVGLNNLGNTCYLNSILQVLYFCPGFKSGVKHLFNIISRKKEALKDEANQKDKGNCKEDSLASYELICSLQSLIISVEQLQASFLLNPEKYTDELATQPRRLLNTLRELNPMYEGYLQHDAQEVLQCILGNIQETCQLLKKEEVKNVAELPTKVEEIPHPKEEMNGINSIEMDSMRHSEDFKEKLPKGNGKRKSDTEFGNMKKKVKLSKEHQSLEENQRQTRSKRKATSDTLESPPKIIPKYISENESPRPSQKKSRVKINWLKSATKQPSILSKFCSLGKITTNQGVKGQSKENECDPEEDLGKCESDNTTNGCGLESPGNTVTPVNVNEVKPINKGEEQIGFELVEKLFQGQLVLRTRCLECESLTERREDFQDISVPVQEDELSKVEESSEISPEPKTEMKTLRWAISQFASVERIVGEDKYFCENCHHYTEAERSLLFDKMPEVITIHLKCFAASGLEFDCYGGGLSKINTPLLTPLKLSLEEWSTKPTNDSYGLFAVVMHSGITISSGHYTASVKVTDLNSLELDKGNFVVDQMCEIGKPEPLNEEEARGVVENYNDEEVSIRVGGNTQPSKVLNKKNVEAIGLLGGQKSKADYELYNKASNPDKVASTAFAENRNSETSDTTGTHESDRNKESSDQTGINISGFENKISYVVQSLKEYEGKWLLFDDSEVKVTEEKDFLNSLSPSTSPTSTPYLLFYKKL
# Glucocorticoid receptor (Homo sapiens), sequence (P04150 whole entry, looked up): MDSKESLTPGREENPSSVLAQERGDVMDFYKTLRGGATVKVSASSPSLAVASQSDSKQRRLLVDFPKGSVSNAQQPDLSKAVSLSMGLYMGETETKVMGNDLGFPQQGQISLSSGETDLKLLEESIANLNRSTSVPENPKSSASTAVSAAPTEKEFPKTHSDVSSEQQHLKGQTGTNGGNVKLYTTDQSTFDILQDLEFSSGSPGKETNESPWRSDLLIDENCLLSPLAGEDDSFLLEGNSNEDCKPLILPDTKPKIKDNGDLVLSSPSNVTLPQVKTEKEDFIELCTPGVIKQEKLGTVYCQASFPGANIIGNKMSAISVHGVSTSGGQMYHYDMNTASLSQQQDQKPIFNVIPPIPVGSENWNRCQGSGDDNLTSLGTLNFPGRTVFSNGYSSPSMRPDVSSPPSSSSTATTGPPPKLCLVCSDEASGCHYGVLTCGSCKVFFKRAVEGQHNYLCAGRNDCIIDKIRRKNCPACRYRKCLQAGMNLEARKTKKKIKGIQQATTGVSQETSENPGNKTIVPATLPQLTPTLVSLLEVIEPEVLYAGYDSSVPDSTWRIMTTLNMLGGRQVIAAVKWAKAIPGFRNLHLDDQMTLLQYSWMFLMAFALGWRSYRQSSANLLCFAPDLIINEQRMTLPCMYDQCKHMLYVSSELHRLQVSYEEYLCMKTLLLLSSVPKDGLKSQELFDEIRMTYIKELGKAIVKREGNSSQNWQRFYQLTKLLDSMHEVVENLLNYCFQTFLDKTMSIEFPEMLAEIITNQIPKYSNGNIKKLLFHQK
# Cytochrome P450 2D6 (Homo sapiens), sequence (P10635 whole entry, looked up): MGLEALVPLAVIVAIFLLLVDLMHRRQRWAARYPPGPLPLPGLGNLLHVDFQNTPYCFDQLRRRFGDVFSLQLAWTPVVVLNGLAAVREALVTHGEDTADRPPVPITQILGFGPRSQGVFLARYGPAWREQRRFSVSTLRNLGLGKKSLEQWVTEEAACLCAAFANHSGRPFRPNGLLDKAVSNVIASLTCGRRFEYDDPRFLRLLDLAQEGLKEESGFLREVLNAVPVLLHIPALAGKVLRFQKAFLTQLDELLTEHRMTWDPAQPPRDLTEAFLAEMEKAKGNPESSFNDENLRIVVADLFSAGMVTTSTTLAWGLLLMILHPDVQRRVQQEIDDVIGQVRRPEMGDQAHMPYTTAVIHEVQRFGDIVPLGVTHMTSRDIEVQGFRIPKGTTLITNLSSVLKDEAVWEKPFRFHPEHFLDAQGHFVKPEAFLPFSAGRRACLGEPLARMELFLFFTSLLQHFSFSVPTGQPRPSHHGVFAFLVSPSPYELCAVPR
# DNA dC->dU-editing enzyme APOBEC-3G (Homo sapiens), sequence (Q9HC16 whole entry, looked up): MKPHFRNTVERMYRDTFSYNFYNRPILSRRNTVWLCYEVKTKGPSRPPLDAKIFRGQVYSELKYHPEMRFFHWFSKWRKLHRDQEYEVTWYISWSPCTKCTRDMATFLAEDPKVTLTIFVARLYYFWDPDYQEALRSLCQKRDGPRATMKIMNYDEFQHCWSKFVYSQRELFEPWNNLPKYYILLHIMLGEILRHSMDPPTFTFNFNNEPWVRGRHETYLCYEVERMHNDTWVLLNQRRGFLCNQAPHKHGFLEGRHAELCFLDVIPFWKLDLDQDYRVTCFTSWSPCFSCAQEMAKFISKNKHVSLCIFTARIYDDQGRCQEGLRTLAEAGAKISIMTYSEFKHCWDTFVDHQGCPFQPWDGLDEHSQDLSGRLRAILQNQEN
structure (smiles),measurement,setting,value
C=C[C@@](C)(O)CC[C@@H]1[C@@]2(C)CCCC(C)(C)[C@@H]2CC[C@@]1(C)O,outcome,[1],inactive
C[C@@]12C(=O)OC(=O)[C@]1(C)[C@H]1CC[C@@H]2O1,Potency,[2],2.63 µM (active)
same,Potency,[3],inactive
same,Potency,[4],0.616 µM (active)
same,Potency,CP238,2.51 µM (active)
same,Potency,CP250,3.16 µM (active)
same,Potency,CP262,3.61 µM (active)
same,Potency,CP265,3.55 µM (active)
same,Potency,CP297,3.22 µM (active)
same,Potency,CP315,5.73 µM (active)
same,Potency,CP325,3.61 µM (active)
same,Potency,CP329,2.56 µM (active)
same,Potency,CP335,2.56 µM (active)
same,Potency,Dd2,4.47 µM (active)
same,Potency,ECU,3.55 µM (active)
same,Potency,FAB9,inactive
same,Potency,GB4,4.05 µM (active)
same,Potency,PAD,3.98 µM (active)
same,Potency,SC27B,2.82 µM (active)
CN(CCOc1ccc(C[C@H](Nc2ccccc2C(=O)c2ccccc2)C(=O)O)cc1)c1ccccn1,Potency,[2],> 46 µM
same,outcome,[1],inactive
CC(/C=C1\SC(=S)N(CC(=O)O)C1=O)=C\c1ccccc1,Potency,[3],inactive
same,Potency,[4],inactive
same,Potency,CP238,inactive
same,Potency,CP250,inactive
same,Potency,CP262,inactive
same,Potency,CP265,inactive
same,Potency,CP297,inactive
same,Potency,CP315,inactive
same,Potency,CP325,inactive
same,Potency,CP329,inactive
same,Potency,CP335,inactive
same,Potency,Dd2,inactive
same,Potency,ECU,inactive
same,Potency,FAB9,inactive
same,Potency,GB4,inactive
same,Potency,PAD,inactive
same,Potency,SC27B,inactive
Cc1c(CN2CCN(C(=O)[C@H](C)O)CC2)sc2c(N3CCOCC3)nc(-c3cnc(N)nc3)nc12,Potency,[5],inactive
O=C(/C=C/c1cccnc1)NCCCCC1CCN(C(=O)c2ccccc2)CC1,Potency,[5],16.9 µM (active)
COC1=C(OC)C(=O)C(C/C=C(\C)CC/C=C(\C)CC/C=C(\C)CC/C=C(/C)CC/C=C(\C)CC/C=C(\C)CC/C=C(\C)CC/C=C(\C)CC/C=C(\C)CCC=C(C)C)=C(C)C1=O,Potency,[3],inactive
C=C1CCC2[C@](C)(CO)C(O)CC[C@]2(C)C1C/C=C1/C(=O)OCC1O (stereo partly drawn),Potency,[4],14.4 µM (active)
same,Potency,CP238,inactive
same,Potency,CP250,12.6 µM (active)
same,Potency,CP262,inactive
same,Potency,CP265,inactive
same,Potency,CP297,inactive
same,Potency,CP315,inactive
same,Potency,CP325,inactive
same,Potency,CP329,inactive
same,Potency,CP335,inactive
same,Potency,Dd2,inactive
same,Potency,ECU,inactive
same,Potency,FAB9,inactive
same,Potency,GB4,inactive
same,Potency,PAD,inactive
same,Potency,SC27B,inactive
Cc1cccc(/C=N/Nc2cc(N3CCOCC3)nc(OCCc3ccccn3)n2)c1,Potency,[5],10.7 µM (active)
